Assay results reported in PubChem BioAssay (EPA / NIEHS).
“And” between values parts separate entries of the source, which are not always exact repeats. Identical values can stand only once. Some compounds were tested as several samples or in several runs, with calls that do not always agree. The source made the active and inactive calls. How the source made its calls: active means hit-call score of the fitted dose curve at least 0.9, where 1 is the maximum; inactive means score below 0.9.

Assays:
[1] = APR_HepG2_P-H2AX_72hr: Apredica 72-hour HepG2 Assay for H2AX Phosphorylation (AID 2282916); conditions: imaging, actives raise or lower the signal;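 further: phospho-histone H2A.x immunostain intensity per cell marking DNA damage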
Procedure, shortened: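 Phospho-H2A.x imaging endpoint in HepG2 after 72 hr compound exposure (0.39–200 uM, duplicate wells). Activity derived by bidirectional curve fitting with DMSO as baseline.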

[2] = APR_HepG2_MitoticArrest_72hr: Apredica 72-hour HepG2 Assay for Mitotic Arrest (AID 2282918); conditions: high-content imaging, actives raise or lower the signal
Procedure, shortened: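 HepG2 cells were exposed for 72 hr to compound at 0.39–200 uM (10 concentrations, duplicate) in 0.5% v/v DMSO, fixed in 3.7% formaldehyde, immunostained for phospho-histone H3 with Hoechst 33342 and imaged by high-content fluorescence; bidirectional fits versus DMSO.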

[3] = APR_HepG2_MicrotubuleCSK_72hr: Apredica 72-hour HepG2 Assay for Microtubule CSK Stabilty (AID 2282919); conditions: HepG2 microtubule cytoskeleton, high-content imaging, actives raise or lower the signal
Procedure, shortened: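 HepG2, 72 hr cmpd exposure, 0.39–200 uM (10 pts, duplicate), 0.5% DMSO. 3.7% formaldehyde fix, 0.5% Triton perm, anti-alpha-tubulin/Cy5 plus Hoechst. HCS fluorescence intensity; bidirectional fit vs DMSO baseline; taxol as positive control.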

[4] = APR_HepG2_P-H2AX_24hr: Apredica 24-hour HepG2 Assay for H2AX Phosphorylation (AID 2282920); conditions: high-content imaging, actives raise or lower the signal
Procedure, shortened: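 HepG2 human liver cells were exposed for 24 hr to compounds at 0.39–200 uM in duplicate, with 0.5% v/v DMSO final. Fixed cells were immunostained for phospho-histone H2A.x plus Hoechst 33342, imaged by HCS fluorescence, and fitted bidirectionally against DMSO.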

[5] = APR_HepG2_StressKinase_72hr: Apredica 72-hour HepG2 Assay for Stress Kinase (AID 2282921); conditions: HepG2 stress kinase (phospho-c-Jun) imaging, actives raise or lower the signal
Procedure, shortened: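 Stress kinase signal reflects nuclear phospho-c-Jun staining in fixed, permeabilized cells exposed 72 h to compound at 0.39–200 uM; DMSO-normalized, fitted for increases or decreases.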

[6] = APR_HepG2_StressKinase_24hr: Apredica 24-hour HepG2 Assay for Stress Kinase (AID 2282922); conditions: HepG2 stress kinase (phospho-c-Jun) imaging, actives raise or lower the signal
Procedure, shortened: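 Read-out: phospho-c-Jun immunofluorescence (Cy3 secondary) quantified by high-content imaging at 20x, nuclei defined by Hoechst 33342. Human HepG2 liver cells dosed 24 hr, 0.39–200 uM, DMSO 0.5% v/v; gain or loss of signal fitted relative to DMSO.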

[7] = APR_HepG2_p53Act_72hr: Apredica 72-hour HepG2 Assay for p53 Activation (AID 2282923); conditions: high-content imaging, actives raise or lower the signal;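 further: average cellular p53 protein immunofluorescence intensity in HepG2 cells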
Procedure, shortened: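 Fixed-cell p53 staining (sheep primary, Cy5 secondary) measured by fluorescence imaging following 72 hr treatment at 0.39–200 uM in 0.5% DMSO; DMSO served as negative control and baseline.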

[8] = APR_HepG2_MitoMass_72hr: Apredica 72-hour HepG2 Assay for Mitochondrial Mass (AID 2282924); conditions: high-content imaging, actives raise or lower the signal;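 further: MitoTracker Red CMXRos stain intensity per cell imaged as mitochondrial mass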
Procedure, shortened: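 Read-out: MitoTracker Red fluorescence intensity from automated imaging (20x, six fields per well) in human HepG2 liver cells. Dosing ran 72 hr, 0.39–200 uM, 0.5% DMSO; bidirectional curve fitting versus DMSO baseline.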

[9] = APR_HepG2_NuclearSize_72hr: Apredica 72-hour HepG2 Assay for Nuclear Size (AID 2282925); conditions: high-content imaging, actives raise or lower the signal
Procedure, shortened: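 Read-out: nuclear diameter from Hoechst 33342 images (ArrayScan, 20x, six fields/well), via cell-cycle image analysis. HepG2 were dosed 0.39–200 uM for 72 hr in 0.5% DMSO. Bidirectional fit relative to DMSO.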

[10] = ATG_CRE_CIS: Attagene CIS-FACTORIAL HepG2 Assay for human cAMP Responsive Element (CRE) binding protein 3 (AID 2282926); conditions: HepG2 CRE cis-reporter, Attagene multiplexed mRNA; actives raise or lower the signal
Procedure, shortened: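 Capillary electrophoresis of 6-FAM-labelled, HpaI-digested PCR products quantified reporter transcripts. These came from HepG2 transiently transfected with cis-element reporters and exposed to test chemicals for 24 hours, with DMSO defining baseline activity.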

[11] = biological target: CCAAT/enhancer-binding protein beta (Homo sapiens) (UniProt P17676); experiment: ATG_C_EBP_CIS: Attagene CIS-FACTORIAL HepG2 Assay for human CCAAT/Enhancer Binding Protein (C/EBP) beta (AID 2282927); conditions: HepG2 Attagene cis-factorial transcription factor reporter; actives raise or lower the signal
Procedure, shortened: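 HepG2 transiently transfected with multiplexed reporter units under cis-regulatory promoters reporting endogenous C/EBPb activity. After 24 h exposure, reporter mRNA assayed by RT-PCR, fluorescent labelling, HpaI digestion and capillary electrophoresis; bidirectional fitting versus DMSO.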

[12] = ATG_CMV_CIS: Attagene CIS-FACTORIAL HepG2 Assay for human CMV (Internal Marker) (AID 2282928); conditions: HepG2 CMV promoter reporter, transcription factor profiling; actives raise or lower the signal;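 further: endpoint acts as a background internal control marker rather than a target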
Procedure, shortened: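 Fluorescence intensity of RT-PCR-derived reporter fragments, resolved by capillary electrophoresis, gives the signal. HepG2 liver cells bearing transfected cis-element reporters were treated 24 h; activity in either direction was fit relative to DMSO-treated controls.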

[13] = ATG_DR4_LXR_CIS: Attagene CIS-FACTORIAL HepG2 Assay for human Liver X Receptor (LXR), DR4 submotif (AID 2282929); conditions: HepG2 Attagene DR4 cis-reporter, mRNA transcription; actives raise or lower the signal
Procedure, shortened: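 HepG2 cells transiently transfected with cis-promoter-driven multiplexed reporter units (DR4 element) were dosed for 24 h. Reporter mRNA was quantified by RT-PCR, fluorescent primer extension, HpaI digestion and capillary electrophoresis; bidirectional fitting versus DMSO baseline.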

[14] = biological target: Aryl hydrocarbon receptor (Homo sapiens) (UniProt P35869); experiment: ATG_Ahr_CIS: Attagene CIS-FACTORIAL HepG2 Assay for human Aryl Hydrocarbon Receptor (Ahr) (AID 2282930); conditions: HepG2 AhR cis-factorial reporter transcription; actives raise or lower the signal
Procedure, shortened: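 HepG2 cells transiently transfected with cis-element-driven multiplexed reporter units; endogenous AhR activity read as reporter mRNA 24 h after dosing, via RT-PCR, 6-FAM labelling, HpaI digestion and capillary electrophoresis. Bidirectional fit relative to DMSO.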

[15] = ATG_AP_1_CIS: Attagene CIS-FACTORIAL HepG2 Assay for human Activator Protein 1 (AP-1) (AID 2282931); conditions: HepG2 Attagene cis-factorial AP-1 reporter mRNA; actives raise or lower the signal
Procedure, shortened: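 HepG2 cells transiently transfected with cis-element-driven multiplex reporter units; 24 h compound exposure. Reporter mRNA quantified by RT-PCR, FAM-labelled fragments resolved by capillary electrophoresis; bidirectional fit versus DMSO baseline.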

[16] = ATG_AP_2_CIS: Attagene CIS-FACTORIAL HepG2 Assay for human Activator Protein 2 (AP-2) (AID 2282932); conditions: HepG2 AP-2 cis-reporter, Attagene transcription factor profiling; actives raise or lower the signal
Procedure, shortened: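 Read-out: fluorescent reporter mRNA via RT-PCR and capillary electrophoresis, 24 h post-dose in transiently transfected HepG2. Endogenous factors drive cis-promoter reporters; gain or loss of signal fitted bidirectionally against DMSO.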

[17] = ATG_BRE_CIS: Attagene CIS-FACTORIAL HepG2 Assay for human Bone Morphogenetic Protein (BMP) Response Element (BRE) (AID 2282933); conditions: HepG2 BMP response element reporter, Attagene transcription factor profiling; actives raise or lower the signal
Procedure, shortened: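 Multiplexed cis-reporter assay, HepG2, 24 h exposure. mRNA from reporter units quantified via RT-PCR/CE; DMSO baseline; bidirectional curve fit.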

[18] = biological target: Retinoic acid receptor alpha (Homo sapiens) (UniProt P10276); experiment: ATG_DR5_RAR_CIS: Attagene CIS-FACTORIAL HepG2 Assay for human Retinoic Acid Receptor Alpha (RARE), DR5 submotif (AID 2282934); conditions: HepG2 Attagene cis-factorial RARE DR5 reporter, mRNA; actives raise or lower the signal
Procedure, shortened: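 HepG2 cells transiently transfected with multiplexed reporter units; DR5 cis-element drives reporter through endogenous transcription factors. After 24 h dosing, reporter mRNA quantified by RT-PCR, fluorescent labeling, HpaI digestion and capillary electrophoresis; bidirectional fitting versus DMSO.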

[19] = biological target: Transcription factor E2F1 (Homo sapiens) (UniProt Q01094); experiment: ATG_E2F_CIS: Attagene CIS-FACTORIAL HepG2 Assay for human E2F Transcription Factor 1 (AID 2282935); conditions: HepG2 Attagene cis-reporter, E2F reporter RNA transcripts; actives raise or lower the signal
Procedure, shortened: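 Transient MRTU transfection of HepG2; 24 h compound exposure; RNA → oligo(dT) RT → PCR → FAM label → HpaI cut → CE fluorescence. Gain/loss of signal fit against DMSO.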

Measured: AC50

Retinoic acid receptor alpha (Homo sapiens), sequence (P10276 whole entry, looked up): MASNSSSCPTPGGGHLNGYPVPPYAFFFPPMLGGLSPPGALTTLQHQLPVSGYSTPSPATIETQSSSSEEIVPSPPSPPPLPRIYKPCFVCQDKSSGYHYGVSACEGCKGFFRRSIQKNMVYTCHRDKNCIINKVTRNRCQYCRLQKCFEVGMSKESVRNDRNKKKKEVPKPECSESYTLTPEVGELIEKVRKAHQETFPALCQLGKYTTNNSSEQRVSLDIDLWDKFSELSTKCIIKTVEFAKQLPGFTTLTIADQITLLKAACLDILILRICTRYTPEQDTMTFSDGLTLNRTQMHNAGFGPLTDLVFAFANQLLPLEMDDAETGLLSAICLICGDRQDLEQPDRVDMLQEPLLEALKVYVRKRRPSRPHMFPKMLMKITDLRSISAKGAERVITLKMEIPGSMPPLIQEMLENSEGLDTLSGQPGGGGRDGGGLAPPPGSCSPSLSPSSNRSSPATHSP
CCAAT/enhancer-binding protein beta (Homo sapiens), sequence (P17676 whole entry, looked up): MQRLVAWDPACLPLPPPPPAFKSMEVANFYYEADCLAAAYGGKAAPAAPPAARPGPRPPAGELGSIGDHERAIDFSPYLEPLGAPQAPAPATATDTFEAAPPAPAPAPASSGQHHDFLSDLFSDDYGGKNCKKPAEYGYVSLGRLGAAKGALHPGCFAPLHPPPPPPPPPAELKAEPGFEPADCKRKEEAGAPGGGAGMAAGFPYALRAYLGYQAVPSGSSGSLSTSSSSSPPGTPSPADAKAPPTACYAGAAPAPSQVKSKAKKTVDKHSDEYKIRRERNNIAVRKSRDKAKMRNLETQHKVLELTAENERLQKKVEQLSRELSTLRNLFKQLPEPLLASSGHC
Transcription factor E2F1 (Homo sapiens), sequence (Q01094 whole entry, looked up): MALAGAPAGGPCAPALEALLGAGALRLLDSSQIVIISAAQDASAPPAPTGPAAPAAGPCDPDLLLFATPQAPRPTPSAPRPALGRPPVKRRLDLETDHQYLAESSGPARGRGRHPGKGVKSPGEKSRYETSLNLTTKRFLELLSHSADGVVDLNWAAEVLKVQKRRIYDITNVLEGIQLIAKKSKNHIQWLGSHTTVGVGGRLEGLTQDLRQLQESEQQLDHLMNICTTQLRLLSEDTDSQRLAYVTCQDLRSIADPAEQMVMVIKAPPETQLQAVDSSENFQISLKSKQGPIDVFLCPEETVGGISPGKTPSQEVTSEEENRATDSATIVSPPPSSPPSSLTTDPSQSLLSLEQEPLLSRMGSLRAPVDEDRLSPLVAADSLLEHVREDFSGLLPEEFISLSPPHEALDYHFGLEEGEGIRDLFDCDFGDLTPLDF
Aryl hydrocarbon receptor (Homo sapiens), sequence (P35869 whole entry, looked up): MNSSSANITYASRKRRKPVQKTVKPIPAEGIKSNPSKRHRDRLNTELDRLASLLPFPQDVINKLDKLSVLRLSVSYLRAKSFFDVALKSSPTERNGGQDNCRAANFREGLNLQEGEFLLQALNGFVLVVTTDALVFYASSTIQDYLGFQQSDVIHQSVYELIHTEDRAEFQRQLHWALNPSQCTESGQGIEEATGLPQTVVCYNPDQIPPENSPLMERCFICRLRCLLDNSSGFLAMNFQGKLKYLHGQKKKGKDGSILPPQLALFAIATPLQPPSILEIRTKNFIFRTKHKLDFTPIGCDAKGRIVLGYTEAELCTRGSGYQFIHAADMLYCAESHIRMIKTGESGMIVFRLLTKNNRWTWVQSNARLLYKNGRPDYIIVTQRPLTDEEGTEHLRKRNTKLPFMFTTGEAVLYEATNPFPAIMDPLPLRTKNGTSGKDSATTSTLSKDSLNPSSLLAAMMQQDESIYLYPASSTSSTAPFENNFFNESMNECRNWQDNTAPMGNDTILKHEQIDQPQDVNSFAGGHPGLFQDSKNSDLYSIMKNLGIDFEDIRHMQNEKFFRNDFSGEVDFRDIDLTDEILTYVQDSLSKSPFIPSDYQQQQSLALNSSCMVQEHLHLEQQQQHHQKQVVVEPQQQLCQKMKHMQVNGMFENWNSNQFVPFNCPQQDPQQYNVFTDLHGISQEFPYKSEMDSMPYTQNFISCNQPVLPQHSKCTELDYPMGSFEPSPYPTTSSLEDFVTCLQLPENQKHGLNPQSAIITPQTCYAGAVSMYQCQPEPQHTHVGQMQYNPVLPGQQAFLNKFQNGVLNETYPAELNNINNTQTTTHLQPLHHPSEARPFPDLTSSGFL

Oc1ccc2ccccc2c1
active: [13] 100 µM | [14] 870 nM and 1.98 µM
inactive: all other assays above

c1ccc2n[nH]nc2c1
active: [14] 51.9 µM
inactive: [1] | [2] | [3] | [4] | [5] | [6] | [7] | [8] | [9] | [10] | [11] | [12] | [13] | [14] | [15] | [16] | [17] | [18] | [19]

CC(=O)N1CCN(c2ccc(OC[C@H]3CO[C@](Cn4ccnc4)(c4ccc(Cl)cc4Cl)O3)cc2)CC1
active: [1] 32.3 µM | [2] 75.9 µM | [6] 74.9 µM | [7] 14.5 µM | [10] 20.7 µM | [12] 44.4 µM | [14] 0.412 µM | [15] 43.5 µM | [17] 28.6 µM
inactive: [3] | [4] | [5] | [8] | [9] | [11] | [16] | [18] | [19]
